High-throughput results deposited in PubChem by National Center for Advancing Translational Sciences (NCATS).
The list is not random: actives were taken first. Their share in the collection is about 7.5%.
VP16 counter: Gal4-VP16 reporter inhibition counter-screen | AID 2546 | Drosophila S2 Gal4-VP16 UAS-luciferase, luminescence, 20 h | 3.5% of 310,000 active | Potency, µM (doses to about 53.6 µM), for inactives: top-dose activity, negative = inhibition, hits mostly inhibitors;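 also: Gal4-VP16 expression switched on by copper sulfate through the metallothionein promoter; potency is read from the fitted curve at half-maximal effect; nearly all actives have a fitted effect of over 50% in size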
ELG1 repair inh: inhibitors of ELG1-dependent DNA repair in HEK293T cells | Potency, µM (doses to about 46.1 µM), inactives show at the highest dose activity change, negative = inhibition, actives largely listed as inhibitors | HEK293T ELG1-luciferase reporter, luminescence, 16 h; DNA damage induced by 5-fluorouridine | 2.3% of 330,000 active | AID 504467; also: potency is read from the fitted curve at half-maximal effect; nearly all actives have a fitted effect of over 55% in size
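Quantitative HTS, concentration-response format. 2,000 cells/well co-treated with 5-fluorouridine and compound, 16 hr in 5% CO2 at 37 °C; ONE-Glo luminescence read after 30 min.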
RORgamma inh: blocks mouse ROR gamma transcriptional activity | Potency, µM (titrated, usually from 53.6 µM), for inactives: at the top dose activity change, negative = inhibition, actives largely listed as inhibitors | 5.4% of 310,000 active | Drosophila S2 Gal4-RORgamma UAS-luciferase reporter, 20 h | AID 2551 | P51450; also: potency is read from the fitted curve at half-maximal effect; nearly all actives have a fitted effect of over 60% in size
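Drosophila Schneider cells stably carrying a metallothionein-driven Gal4 DBD–ROR gamma fusion and a UAS-Photinus luciferase reporter were exposed to compound for 1 hr, then induced with copper sulfate (700 uM final) for 20 hr at ambient temperature before luminescence reading.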
TSHR antag: human thyrotropin receptor antagonism. TSHR-expressing cells, TSH-stimulated cAMP HTRF, 2 h; hits give low values. 0.2% of 330,000 active. P16473. activity change, negative = inhibition, % at 11.5 µM. AID 504810;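 active = activity change below a set negative limit, meaning inhibition stronger than a set level, cut at about -70% in these data; inconclusive = activity change between two set negative limits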
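TSHR-expressing cells were treated with compounds, then stimulated with TSH at EC80 (4nM final) for 2 hours at 37 deg C. Cellular cAMP was measured by HTRF competition between lysate cAMP and cAMP-d2 for a cryptate-labelled anti-cAMP antibody.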
B2AR arrestin: recruits beta-arrestin to the human beta2-adrenergic receptor. Potency, µM (top dose mostly 46.1 µM), inactives show at the top dose activation, usual class: activators. P07550. 0.02% of 330,000 active. beta-arrestin recruitment to beta2AR, cell-based reporter;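 also: potency is read from the fitted curve at half-maximal effect; 0% = DMSO controls and full agonism = EC100 isoproterenol or metaproterenol; nearly all actives have a fitted effect of over 65% in size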
Target sequence (P07550 whole entry, looked up): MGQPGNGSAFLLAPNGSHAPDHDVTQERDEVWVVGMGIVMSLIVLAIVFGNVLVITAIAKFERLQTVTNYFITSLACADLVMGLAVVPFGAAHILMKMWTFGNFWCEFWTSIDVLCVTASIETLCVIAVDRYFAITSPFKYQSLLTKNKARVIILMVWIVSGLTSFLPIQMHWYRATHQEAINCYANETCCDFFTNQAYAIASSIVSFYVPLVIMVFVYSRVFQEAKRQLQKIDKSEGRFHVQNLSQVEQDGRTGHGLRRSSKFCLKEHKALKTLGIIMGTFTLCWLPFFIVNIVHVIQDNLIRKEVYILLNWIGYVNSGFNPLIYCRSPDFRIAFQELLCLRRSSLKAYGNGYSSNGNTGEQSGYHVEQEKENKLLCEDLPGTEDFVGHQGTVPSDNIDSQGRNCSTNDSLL
Numbers without * were called inactive; ? = inconclusive; . = no result given; [ ] = dose if it differs, or a comment. Unless noted, calls follow the shape of the dose curve; as a rule, active = well fitted curve in the direction sought with a large enough effect; inconclusive = small, poorly fitted or top-dose-only effect, or another doubt; inactive = no such curve, though single readings can be large; an effect the other way counts as inactive or inconclusive. Unless noted, % is scaled to controls: 0 for no effect and ±100 for the full control effect.

SMILES | VP16 counter | ELG1 repair inh | RORgamma inh | TSHR antag | B2AR arrestin
CC(C)C[C@@H](CC(=O)N[C@@H](CCC(=O)O)CC(=O)O)NC(=O)[C@@H]1CCCC[C@H]1NC(=O)C[C@H](CCCN)NC(=O)C[C@H](Cc1c[nH]c2ccccc12)NC(=O)[C@@H]1CNCC[C@H]1N | 3% | . | 2% | . | .
O=C(NC(=S)Nc1ccc(CN2CCOCC2)cc1)c1ccc([N+](=O)[O-])cc1Cl | ? | ? | 7.9µM* | 0 | 0%
Cc1ccc(S(=O)(=O)N(C)C)cc1NC(=S)NC(C)CCC(C)C (stereo unspecified) | ? | -4% | 13µM* | -5 | 0%
CCCC(=O)N/C(N)=N/c1nc(C)c2ccccc2n1 | 21% | -7% | 1.1µM* | -4 | -1%
COC(=O)c1ccc(OC)c(Cn2c(=O)n(C)c(=O)c3ccccc32)c1 | -8% | 2% | 15%[1.91 µM] | 15 | -1%
CCC(C)c1ccc(NC(=S)NCCn2cc(Br)cn2)cc1 (stereo unspecified) | 11µM* | -4% | 2.2µM* | -11 | 0%
CC12CCC=CC1C(c1ccc(C(F)(F)F)cc1)N(Cc1ccccc1)C2=O (stereo unspecified) | 2% | . | ? | . | .
COC(=O)[C@@H]1CCCN1C(=O)[C@@H](C)CO | -10%[10 µM] | . | 0%[10 µM] | . | .
Cc1[nH]n(-c2ccccc2)c(=O)c1N=Nc1ccccc1C(=O)O | 11% | -19% | 23% | -19 | 0%
O=C(N/N=C1/C[C@@H](O)[C@@H](O)[C@@H]2[C@H]3C(=O)N(c4ccc(F)cc4F)C(=O)[C@@H]3CC[C@H]12)OCc1ccccc1 | -4%[10 µM] | . | 0%[10 µM] | . | .
O=C(N/N=C/c1cccc(O)c1)c1ccc2c(c1)OCCO2 | 6.3µM* | ? | 3.2µM* | -3 | 0%
Cc1ccc(C(=O)O)cc1Nc1ncnc2sc3c(c12)CCC3 | 1% | -3% | -33% | -3 | 0%
CC(C)Cn1c(N)c(C(=O)COC(=O)C2CCCCC2)c(=O)n(C)c1=O | -22% | ? | ? | -27 | 0%
CN1CCN(Cc2nc3ccccc3c(=O)n2Cc2nc(-c3ccc([N+](=O)[O-])cc3)cs2)CC1 | 18µM* | ? | 7.9µM* | -6 | 7%
Cc1ccc(NC(=S)N(CCN2CCOCC2)Cc2ccccc2F)cc1 | -8% | 2% | ? | -6 | 0%
C=CCCC(=O)N1CCC(n2nccc2NC(=O)c2ccccc2C)CC1 | 4% | 10% | -1% | 4 | 0%
COc1ccc(C2CC(C(F)(F)F)n3nc(C(=O)Nc4ccc5c(c4)OCO5)cc3N2)cc1 (stereo unspecified) | 1% | 23µM* | 17% | 9 | 0%
CC(CN1CCOCC1)OC(=O)c1ccc(Br)cc1 (stereo unspecified) | ? | -2% | 2µM* | 18 | ?
O=C(Nc1ccc(Cl)c(-c2nc3ccccc3[nH]2)c1)c1ccc2c(c1)OCO2 | -1% | 21µM* | ? | 4 | 4%
CC(C)(C)C(=O)NC(=S)Nc1ccc(C(F)(F)F)cc1 | ? | 30% | 4.5µM* | -6 | 0%
CCn1cc(C(=O)NCC(C)C)c(=O)c2cc(F)c(N3CCN(C(=O)c4ccco4)CC3)cc21 | -7% | -1% | 39% | -6 | 0%
COCCNC(=O)Cn1nc(-c2ccc(Cl)cc2)c2ccccc2c1=O | 1% | 1% | -1% | 11 | -1%
Cc1noc(C)c1COC(=O)c1cccc(S(=O)(=O)N2c3ccccc3CC2C)c1 (stereo unspecified) | -13% | 18µM* | ? | -29 | 0%
Cc1cc(C)cc(C(=O)NC(=S)Nc2ccc(Cc3ccncc3)cc2)c1 | ? | ? | 7.9µM* | 21 | -1%
COC(=O)CC1c2ccccc2C(Cc2ccc3c(c2)OCO3)=C(C)N1C(=O)OC (stereo unspecified) | 1% | . | -6% | . | .
SMILES | VP16 counter | ELG1 repair inh | RORgamma inh | TSHR antag | B2AR arrestin
COc1ccc(-c2nnc(SCCC(=O)O)n2-c2ccccc2)cc1 | -17% | 8% | 13µM* | 0 | 0%
COc1ccc(Oc2ncc3nc(-c4cccs4)c(=O)n(Cc4cccc(OC)c4)c3n2)cc1 | -7% | . | 1% | . | .
Cc1cc(C)c(C(=O)OCc2csc(CC(=O)Nc3ccccc3C)n2)c(C)c1 | . | ? | . | -9 | 0%
Cn1c(=N)n(CC(=O)c2ccc(F)cc2)c2ccccc21 | 11µM* | ? | 8.9µM* | -5 | 0%
Cc1[nH]c(=S)c(C#N)c(C)c1Cc1ccc(Cl)cc1Cl | 20µM* | ? | 3.2µM* | -4 | 0%
CCOC(=O)N1CCN(C(=O)c2cccc(-n3c(=S)[nH]c4cc(Cl)ccc4c3=O)c2)CC1 | -9% | ? | 11µM* | -10 | 0%
CCN(CC)C(=O)[C@H]1C[C@H](CC(=O)NC(C)(C)C)C(=O)N2CCc3c([nH]c4ccc(Cl)cc34)[C@]12C | . | -6% | . | -1 | 0%
COc1ccc(CCCC(=O)N/N=C/c2cccc(OC)c2O)cc1C | 0.13µM* | -5% | 0.22µM* | 6 | 0%
CC(=O)Nc1ccc(C(=O)Nc2ccc(S(=O)(=O)N3CCCCC3)cc2)cc1 | -1% | -8% | 9% | -3 | 0%
CC[C@H](C)[C@@H](NC(=O)O[C@H]1C(=O)c2cc(OC)ccc2O[C@@H]1c1ccc(OC)c(Br)c1)C(=O)OC | -5% | . | -7% | . | .
Cc1ccc2cccc(NC(=S)NC(=O)c3ccccc3)c2n1 | 7.9µM* | 4% | 1.8µM* | 6 | 3%
CC(N=C1NS(=O)(=O)c2ccccc21)C(=O)NCc1ccncc1 (stereo unspecified) | . | -2% | . | -1 | 0%
COc1ccc(NC(=S)NCc2ccccc2)c(OC)c1 | ? | 0% | 16µM* | 4 | -1%
O=C(NN=Cc1cccc([N+](=O)[O-])c1)c1cc(-c2cccnc2)nc2ccccc12 | . | 23µM* | . | -2 | 0%
COc1ccc2c(c1)C(=O)[C@@H](OC(=O)NC1CCCC1)[C@H](c1ccc(OC)c(Br)c1)O2 | -4% | . | -25% | . | .
Nc1c(C(=O)N/N=C/c2cccnc2)oc2nc(-c3ccccc3)cc(-c3ccco3)c12 | 7% | 7.3µM* | -28% | -5 | -1%
COc1cc(OC)cc(-c2n[nH]c(=S)n2-c2ccc3c(c2)OCCO3)c1 | 3% | -11% | 0.35µM* | -4 | 0%
Cc1ccc(C)c(SCC(=O)OC/C(O)=C(\C#N)c2nc3ccccc3[nH]2)c1 | ? | ? | 10µM* | -3 | 0%
CCOC(=O)C1CSC(Cc2ccc(OCc3ccc([N+](=O)[O-])cc3)cc2)N1 (stereo unspecified) | ? | . | 14µM* | . | .
